Results filed as inconclusive are left out. The source made the active and inactive calls. Rule for the calls, unless noted: active = hit-call score of the fitted dose curve at least 0.9, where 1 is the maximum; inactive = score below 0.9.
Tests used:
[1] = target: Cellular tumor antigen p53 (Homo sapiens) (UniProt P04637); experiment: TOX21_p53_BLA_p2_ratio: Tox21 HCT-116 p53 Agonism Beta-lactamase Assay, Ratio, Phase 2 (AID 2283592; active = hit-call score of the fitted dose curve at least 0.9, where 1 is the maximum)
How it was run: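 An inducible beta-lactamase reporter in HCT116 cells signals p53 pathway activation. After 16 h chemical exposure at 37C, cells load CCF4-AM substrate for 2 h at room temperature; activity is the cleaved/uncleaved emission ratio relative to DMSO.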

[2] = target: Cellular tumor antigen p53 (Homo sapiens) (UniProt P04637); experiment: TOX21_p53_BLA_p3_ratio: Tox21 HCT-116 p53 Agonism Beta-lactamase Assay, Ratio, Phase 3 (AID 2283596; active = hit-call score of the fitted dose curve at least 0.9, where 1 is the maximum)
How it was run: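 HCT116 p53-bla cells (4000/well) given compound in DMSO (217-fold dilution) after 5 h, incubated 16 h at 37C. CCF4-AM substrate 2 h at room temperature; 460/530 nm emission ratio, gain fitted against DMSO.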

[3] = TOX21_p53_BLA_p4_viability: Viability Assessment in the Tox21 HCT-116 p53 Agonism Beta-lactamase Assay, Phase 4 (AID 2283597; active = hit-call score of the fitted dose curve at least 0.9, where 1 is the maximum;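 note: hits lower the luminescence signal meaning cytotoxicity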)
How it was run: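 Compound exposure of HCT116 cells lasts 16 h at 37C, 5% CO2, with DMSO stocks diluted 217-fold. Cellular ATP is then quantified by CellTiter-Glo luminescence after 30 min at room temperature.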

[4] = target: Cellular tumor antigen p53 (Homo sapiens) (UniProt P04637); experiment: TOX21_p53_BLA_p5_ratio: Tox21 HCT-116 p53 Agonism Beta-lactamase Assay, Ratio, Phase 5 (AID 2283599; active = hit-call score of the fitted dose curve at least 0.9, where 1 is the maximum)
How it was run: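 HCT-116 cells carrying a p53-inducible beta-lactamase reporter were seeded at 4000 cells/well and dosed after 5 h with compound in DMSO (217-fold dilution). After 16 h at 37C, CCF4-AM substrate was added for 2 h, and the 460/530 nm emission ratio was scored as gain-of-signal versus DMSO.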

[5] = TOX21_p53_BLA_p5_viability: Viability Assessment in the Tox21 HCT-116 p53 Agonism Beta-lactamase Assay, Phase 5 (AID 2283600; active = hit-call score of the fitted dose curve at least 0.9, where 1 is the maximum)
How it was run: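 Counter-readout for cytotoxicity: ATP-dependent luminescence from CellTiter-Glo, read in the beta-lactamase wells after 30 min at RT, following a 16 h compound exposure at 37C.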

[6] = tested on: Thyroperoxidase (TPO), gene 54314; experiment: CCTE_Simmons_AUR_rTPO: CCTE's Amplex UltraRed Assay for Thyroperoxidase (TPO) Inhibition, Simmons Lab (AID 2283662; active = hit-call score of the fitted dose curve at least 0.9, where 1 is the maximum)
How it was run: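 Rat thyroid microsomal TPO + 25 uM AUR in 200 mM K phosphate; cpd 5 nM–87.5 uM [final], 8 conc, 0.5% DMSO; 300 uM H2O2 starts rxn; 37C dark 30 min; endpoint FI 544/590 nm; n=3.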

[7] = target: Luciferin 4-monooxygenase (Photinus pyralis) (UniProt P08659); experiment: CCTE_Simmons_QuantiLum_inhib_2: CCTE's Firefly Luciferase Inhibition Assay, Simmons Lab (AID 2283767; active = hit-call score of the fitted dose curve at least 0.9, where 1 is the maximum)
How it was run: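 Counter-screen for nonspecific enzyme inhibition: purified firefly luciferase incubated 30 min at 37C with chemicals up to 87.5 uM final, then luminescence measured after luciferin/dATP injection; activity fitted against DMSO baseline.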

[8] = target: Nucleoli Translocation, AR (gene 367) (UniProt P10275); experiment: UPITT_HCI_U2OS_AR_TIF2_Nucleoli_Agonist: University of Pittsburgh U2OS Androgen Receptor-Transcriptional Intermediary Factor 2 (AR-TIF2) Agonism High Content Imaging Assay for Nucleoli Translocation (AID 2283998; active = hit-call score of the fitted dose curve at least 0.9, where 1 is the maximum)
How it was run: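 Red-tagged human androgen receptor co-expressed with GFP-tagged TIF2 serves as the binding reporter. Primary testing used 20 uM final (0.2% DMSO); follow-up dose response covered 0.195 to 50 uM final (0.5% DMSO).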

[9] = target: Ratio of Nucleoli Translocation and Cytoplasm, AR (gene 367) (UniProt P10275); experiment: UPITT_HCI_U2OS_AR_TIF2_Nucleoli_Cytoplasm_Ratio_Antagonist: University of Pittsburgh U2OS Androgen Receptor-Transcriptional Intermediary Factor 2 (AR-TIF2) Antagonism High Content Imaging Assay for Ratio of Nucleoli Translocation and Cytoplasm (AID 2283999; active = hit-call score of the fitted dose curve at least 0.9, where 1 is the maximum;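 note: antagonists lower the DHT-driven ratio of nucleolar to cytoplasmic red signal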)
How it was run: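 High-content imaging quantifies the red nucleolar:cytoplasmic fluorescence ratio in U2OS cells with AR-RFP and TIF2-GFP. Final concentrations are 20 uM (screen) or 0.195–50 uM (dose response), analysed against DHT as baseline.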

[10] = target: Ratio of Nucleoli Translocation and Cytoplasm, AR (gene 367) (UniProt P10275); experiment: UPITT_HCI_U2OS_AR_TIF2_Nucleoli_Cytoplasm_Ratio_Agonist: University of Pittsburgh U2OS Androgen Receptor-Transcriptional Intermediary Factor 2 (AR-TIF2) Agonism High Content Imaging Assay for Ratio of Nucleoli Translocation and Cytoplasm (AID 2284000; active = hit-call score of the fitted dose curve at least 0.9, where 1 is the maximum;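 note: hits raise the red nucleolar to cytoplasm ratio above vehicle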)
How it was run: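 U2OS cells expressing RFP-tagged human AR and GFP-tagged TIF2 were imaged by high-content fluorescence microscopy. The endpoint is the ratio of nucleolar to cytoplasmic red fluorescence, fitted for gain of signal relative to DMSO. Concentration-response spanned 0.195 to 50 uM final (0.5% DMSO).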

[11] = CCTE_Harrill_HTTr_Viability_MCF7: CCTE's 6-hour Cell Viability Assessment for the High-Throughput Transcriptomics (HTTr) Platform, in MCF-7 cells cultured in DMEM + 10% fetal bovine serum, Harrill Lab (AID 2284010)
How it was run: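 Viability measured through PI dye exclusion by high-content imaging at 6 h post-dosing.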

[12] = CCTE_Harrill_HTTr_Apoptosis_MCF7: CCTE's 6-hour Apoptosis Assessment for the High-Throughput Transcriptomics (HTTr) Platform, in MCF-7 cells cultured in DMEM + 10% fetal bovine serum, Harrill Lab (AID 2284011)
How it was run: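 Cells are dosed with test chemicals at eight concentrations and imaged 6 hours later for caspase-3/7 activity using a green fluorogenic detection reagent. Activity is fitted in both directions against DMSO controls.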

[13] = CCTE_Shafer_MEA_dev_firing_rate_mean: CCTE's Neural Network Formation Assay for Mean Firing Rate, Shafer Lab (AID 2284031)
How it was run: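 Developing rat cortical networks on MEA plates undergo 12-day compound exposure. Firing frequency, averaged across active electrodes, is integrated as area under the curve over four recording days, referenced to DMSO.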

[14] = CCTE_Shafer_MEA_dev_per_burst_spike_percent: CCTE's Neural Network Formation Assay for Percent of Spikes in a Burst, Shafer Lab (AID 2284032)
How it was run: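 Rat primary cortical neurons on 16-electrode MEA wells, dosed from plating day 0 for 12 days with renewal on DIV 5 and 9; spikes-in-bursts percentage averaged over bursting electrodes, collapsed as AUC across days 5, 7, 9, 12; loss direction versus DMSO.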

[15] = CCTE_Shafer_MEA_dev_active_electrodes_number: CCTE's Neural Network Formation Assay for Number of Active Electrodes, Shafer Lab (AID 2284040; active = hit-call score of the fitted dose curve at least 0.9, where 1 is the maximum)
How it was run: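 Rat cortical primary cultures, 1.5 x 10^5 cells/well, PEI-coated MEA, laminin drop. Continuous exposure DIV 0–12; full media/compound change DIV 5, 9. Readout: electrodes with mean firing ≥5 spikes/min; AUC across days; loss vs DMSO.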

[16] = CCTE_Shafer_MEA_dev_burst_rate: CCTE's Neural Network Formation Assay for Burst Rate, Shafer Lab (AID 2284042)
How it was run: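 Rat primary cortical cultures on PEI/laminin MEA; compound from plating, re-dosed at DIV 5, 9 media change. Single-electrode bursts/recording length, well mean of active electrodes; AUC over DIV 5–12 recordings; loss-of-signal vs DMSO.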

[17] = CCTE_Shafer_MEA_dev_bursting_electrodes_number: CCTE's Neural Network Formation Assay for Number of Bursting Electrodes, Shafer Lab (AID 2284043; active = hit-call score of the fitted dose curve at least 0.9, where 1 is the maximum)
How it was run: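 Primary rat cortical neurons were cultured on PEI-coated 48-well MEA plates (16 electrodes/well) and exposed from plating through day 12, with compound renewed at feeds on DIV 5 and 9. Electrodes bursting ≥1 per 2 min were counted on DIV 5, 7, 9, 12; trapezoidal AUC taken.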

[18] = CCTE_Shafer_MEA_dev_burst_duration_mean: CCTE's Neural Network Formation Assay for Mean Burst Duration, Shafer Lab (AID 2284045)
How it was run: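 Primary rat cortical neurons on PEI-coated 16-electrode MEA wells, exposed from plating through day 12 with compound renewed at DIV 5 and 9; spontaneous activity recorded days 5, 7, 9, 12. Well-mean burst duration collapsed as trapezoidal AUC, fitted for loss versus DMSO.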

[19] = CCTE_Shafer_MEA_dev_interburst_interval_mean: CCTE's Neural Network Formation Assay for Mean Interburst Interval, Shafer Lab (AID 2284046);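 note: well-mean interburst interval of bursting electrodes as AUC over four recording days; curve fitted for decrease in interburst interval relative to DMSO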
How it was run: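 Rat cortical neurons, 1.5 x 10^5 cells/well, 48-well MEA; compound from day 0 through DIV 12, media and treatment renewed DIV 5/9. Recordings DIV 5, 7, 9, 12; well-mean interburst interval → trapezoidal AUC, loss direction vs DMSO.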

[20] = CCTE_Shafer_MEA_dev_inter_network_spike_interval_mean: CCTE's Neural Network Formation Assay for Mean Inter-network Spike Interval, Shafer Lab (AID 2284047)
How it was run: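 Primary rat cortical neurons on PEI-coated 48-well MEAs (16 electrodes/well) were exposed from plating day 0 to DIV 12, with dosing renewed at DIV 5 and 9. Recordings at DIV 5, 7, 9, 12 were collapsed by trapezoidal AUC, loss-of-signal fit vs DMSO.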

[21] = CCTE_Shafer_MEA_dev_network_spike_number: CCTE's Neural Network Formation Assay for Number of Network Spikes, Shafer Lab (AID 2284048);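 note: synchronized bursts across electrodes counted on days 5 7 9 12 and integrated as AUC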
How it was run: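 Primary rat cortical neurons were seeded at 1.5 x 10^5 cells/well on PEI-coated 16-electrode MEA wells with laminin, exposed from plating day 0, compound renewed at DIV 5 and 9. Network spikes were recorded on days 5, 7, 9, 12 and summarized as trapezoidal AUC versus DMSO.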

[22] = CCTE_Shafer_MEA_dev_network_spike_peak: CCTE's Neural Network Formation Assay for Mean Number of Electrodes in Network Spike, Shafer Lab (AID 2284049)
How it was run: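 Continuous 12-day exposure of rat cortical cultures, starting at plating, on MEA plates. Endpoint: electrodes participating in network-spike peaks, AUC across DIV 5–12, DMSO as negative control.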

[23] = CCTE_Shafer_MEA_dev_spike_duration_mean: CCTE's Neural Network Formation Assay for Mean Spike Duration, Shafer Lab (AID 2284051);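 note: mean network spike duration pooled as area under curve over DIV 5 to 12 recordings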
How it was run: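 Rat cortical primary cultures, 48-well MEA (16 electrodes/well); compound from plating, renewed DIV 5, 9. Network spike duration (AxIS adaptive detector) recorded DIV 5/7/9/12, combined as trapezoidal AUC; loss direction vs DMSO.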

[24] = CCTE_Shafer_MEA_dev_network_spike_duration_std: CCTE's Neural Network Formation Assay for Standard Deviation of Network Spike Duration, Shafer Lab (AID 2284052);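 note: area under curve of spike duration SD across recording days 5 to 12; hits are decreases in network spike duration SD versus DMSO vehicle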
How it was run: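 Rat cortical cultures, 1.5 x 10^5 cells/well, exposed continuously from plating to DIV 12 with media/compound renewal at DIV 5, 9. Spontaneous activity recorded DIV 5/7/9/12, AxIS adaptive spike detector; AUC across days; negative direction vs DMSO.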

[25] = CCTE_Shafer_MEA_dev_per_network_spike_spike_number_mean: CCTE's Neural Network Formation Assay for Mean Number of Spikes in a Network Spike, Shafer Lab (AID 2284053)
How it was run: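 Rat cortical primary cultures on 48-well MEA; compound from day 0, re-dosed with full media change DIV 5, 9. Recorded DIV 5, 7, 9, 12; spikes in 0.05 s window at network-spike peak ÷ total network spikes; AUC; loss vs DMSO.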

[26] = CCTE_Shafer_MEA_dev_per_network_spike_spike_percent: CCTE's Neural Network Formation Assay for Percent of Spikes in a Network Spike, Shafer Lab (AID 2284054)
How it was run: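 Primary rat cortical neurons on 16-electrode MEA wells (PEI-coated, laminin at plating), exposed from day 0 with renewal at DIV 5 and 9; spikes within 0.05 s of network-spike peaks over total spikes, AUC across days 5, 7, 9, 12.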

[27] = CCTE_Shafer_MEA_dev_LDH: CCTE's Lactate Dehydrogenase Assay for Cytotoxicity in the Neural Network Formation Assay, Shafer Lab (AID 2284068; active = hit-call score of the fitted dose curve at least 0.9, where 1 is the maximum;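 note: exposure for twelve days from plating with re-dosing on DIV 5 and 9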)
How it was run: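 Rat cortical primary neurons, MEA culture; dosing day 0–12, full medium plus compound exchange DIV 5, 9. Read-out: LDH enzyme activity, spectrophotometric. DMSO = negative control/baseline; signal loss → cytotoxicity.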

[28] = CCTE_Shafer_MEA_dev_AB: CCTE's Alamar Blue Assay for Cytotoxicity in the Neural Network Formation Assay, Shafer Lab (AID 2284083; active = hit-call score of the fitted dose curve at least 0.9, where 1 is the maximum;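 note: resazurin reduction fluorescence as viability of cultured neurons; twelve days of exposure from plating with re-dosing on DIV 5 and 9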)
How it was run: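 Rat cortical primary cultures, 1.5 x 10^5 cells/well on MEA; continuous compound exposure over 12 days of network development, re-dosed with full medium change DIV 5 and 9. Alamar Blue fluorescence; loss of signal = cytotoxicity vs DMSO baseline.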

[29] = CCTE_Shafer_MEA_dev_mutual_information_norm: CCTE's Neural Network Formation Assay for Mutual Information Normalization, Shafer Lab (AID 2284091)
How it was run: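 Rat cortical cultures, 48-well MEA, continuous exposure DIV 0–12 with full media/compound change DIV 5 and 9. Readout: inter-electrode mutual information, AxIS adaptive spike detection; AUC across DIV 5/7/9/12 recordings; DMSO baseline, negative fitting direction.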

[30] = TAMU_PeakParms_SingleDonor1434_Chronotropy: Texas A&M University (TAMU) 1.5-hr Human Induced Pluripotent Stem Cell (iPSC)-derived Cardiomyocytes Calcium (Ca+2) Flux Assay for Cardiotoxicity: Chronotropy (changes in peak frequency) (AID 2284217); details: actives raise or lower the signal
How it was run: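 iPSC-CMs, donor 1434; 4 conc (0.2–100 uM), 0.5% v/v DMSO, 90 min, 37C/5% CO2; Ca2+ flux fluorescence → peak.freq.avg; peak.freq.avg = 0 dropped; bidirectional fit vs DMSO; EC05 POD.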

[31] = TAMU_HCS_1.5hr_SingleDonor1434_Cytotoxicity: Cytotoxicity Assessment using High-content Screening (HCS) Fluorescent Imaging for the Texas A&M University (TAMU) 1.5-hr Human Induced Pluripotent Stem Cell (iPSC)-derived Cardiotoxicity Assay (AID 2284234; active = hit-call score of the fitted dose curve at least 0.9, where 1 is the maximum)
How it was run: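 Human iPSC-derived cardiomyocytes dosed at 0.2, 1, 10, 100 uM final (0.5% DMSO) for 90 min at 37 C. Hoechst 33342-stained nuclei counted by 10x high-content imaging; POD is EC10, a 10% drop in total cell count versus DMSO.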

[32] = TAMU_PeakParms_SingleDonor1434_Asystole: Texas A&M University (TAMU) 1.5-hr Human Induced Pluripotent Stem Cell (iPSC)-derived Cardiomyocytes Calcium (Ca+2) Flux Assay for Cardiotoxicity: Asystole (quiescence of beating) (AID 2284328; active = hit-call score of the fitted dose curve at least 0.9, where 1 is the maximum)
How it was run: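 Human iPSC-derived cardiomyocytes (donor 1434) were exposed to 0.2, 1, 10 and 100 uM compound in 0.5% DMSO for 90 min at 37C. Ca2+-dye fluorescence gave average peak frequency; POD is EC95, a 95% beat-rate drop versus DMSO.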

Measured: AC50

Sequence of Cellular tumor antigen p53 (Homo sapiens) (P04637 whole entry, looked up): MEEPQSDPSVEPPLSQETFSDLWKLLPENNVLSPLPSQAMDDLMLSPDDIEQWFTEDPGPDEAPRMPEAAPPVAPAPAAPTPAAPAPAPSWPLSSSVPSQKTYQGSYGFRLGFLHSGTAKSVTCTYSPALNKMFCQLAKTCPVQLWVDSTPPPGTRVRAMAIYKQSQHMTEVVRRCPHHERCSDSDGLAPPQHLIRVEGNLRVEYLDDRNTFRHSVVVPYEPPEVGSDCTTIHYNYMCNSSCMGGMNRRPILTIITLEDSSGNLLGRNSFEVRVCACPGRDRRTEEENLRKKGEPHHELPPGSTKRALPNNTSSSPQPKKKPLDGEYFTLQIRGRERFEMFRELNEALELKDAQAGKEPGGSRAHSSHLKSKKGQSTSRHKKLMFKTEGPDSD
Sequence of Ratio of Nucleoli Translocation and Cytoplasm, AR (gene 367) (P10275 whole entry, looked up): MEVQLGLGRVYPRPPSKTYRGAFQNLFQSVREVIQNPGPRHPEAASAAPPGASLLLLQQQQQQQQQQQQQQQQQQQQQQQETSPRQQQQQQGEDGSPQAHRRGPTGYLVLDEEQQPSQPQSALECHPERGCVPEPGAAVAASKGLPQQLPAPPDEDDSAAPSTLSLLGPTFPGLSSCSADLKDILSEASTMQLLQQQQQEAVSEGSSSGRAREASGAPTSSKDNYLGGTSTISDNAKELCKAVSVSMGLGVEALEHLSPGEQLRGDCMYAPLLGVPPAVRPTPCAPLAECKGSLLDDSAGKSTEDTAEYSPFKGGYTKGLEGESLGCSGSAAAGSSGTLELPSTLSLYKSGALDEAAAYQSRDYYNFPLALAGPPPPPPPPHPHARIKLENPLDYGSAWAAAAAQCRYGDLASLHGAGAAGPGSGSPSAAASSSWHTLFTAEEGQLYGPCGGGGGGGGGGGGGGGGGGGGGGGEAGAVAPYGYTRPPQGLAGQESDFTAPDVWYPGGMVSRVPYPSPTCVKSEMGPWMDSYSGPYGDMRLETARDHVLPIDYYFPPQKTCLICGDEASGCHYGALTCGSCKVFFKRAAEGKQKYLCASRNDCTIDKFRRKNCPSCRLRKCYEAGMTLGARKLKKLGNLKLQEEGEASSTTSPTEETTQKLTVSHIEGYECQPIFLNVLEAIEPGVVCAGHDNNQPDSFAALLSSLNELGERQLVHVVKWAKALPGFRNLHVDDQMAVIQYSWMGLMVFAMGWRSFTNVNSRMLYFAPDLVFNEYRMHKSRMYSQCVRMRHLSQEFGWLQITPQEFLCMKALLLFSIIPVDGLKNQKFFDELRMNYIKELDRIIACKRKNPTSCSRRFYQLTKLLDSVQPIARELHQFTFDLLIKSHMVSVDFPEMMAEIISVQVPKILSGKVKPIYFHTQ
Sequence of Luciferin 4-monooxygenase (Photinus pyralis) (P08659 whole entry, looked up): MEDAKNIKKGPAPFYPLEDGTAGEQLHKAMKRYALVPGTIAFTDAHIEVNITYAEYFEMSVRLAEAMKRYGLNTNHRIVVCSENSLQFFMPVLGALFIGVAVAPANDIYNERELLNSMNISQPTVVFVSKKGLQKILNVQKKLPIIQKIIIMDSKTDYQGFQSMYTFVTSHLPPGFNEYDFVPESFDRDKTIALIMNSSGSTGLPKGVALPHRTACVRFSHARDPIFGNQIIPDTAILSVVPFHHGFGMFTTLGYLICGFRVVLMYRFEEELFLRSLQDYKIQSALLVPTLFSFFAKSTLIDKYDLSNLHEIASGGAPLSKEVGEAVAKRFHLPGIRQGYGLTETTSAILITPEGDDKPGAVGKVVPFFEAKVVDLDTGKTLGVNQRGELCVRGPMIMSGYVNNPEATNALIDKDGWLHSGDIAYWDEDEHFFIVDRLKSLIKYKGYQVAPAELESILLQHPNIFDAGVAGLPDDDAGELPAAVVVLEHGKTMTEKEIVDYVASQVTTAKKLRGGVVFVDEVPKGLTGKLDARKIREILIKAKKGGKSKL
Sequence of Nucleoli Translocation, AR (gene 367) (P10275 whole entry, looked up): as the sequence (P10275 whole entry, looked up) above

c1ccc2cc3c(cc2c1)-c1cccc2cccc-3c12
active: [1] 3.24 µM | [2] 11 µM | [4] 4.58 µM | [30] 9.92 µM
inactive: all other assays above
